Screening data deposited in PubChem BioAssay by National Center for Advancing Translational Sciences (NCATS).
Compounds with a hit are over-represented: about 11% of the library has one in this group of screens.
BAZ2B inh – BAZ2B (human) inhibition | 360,000 tested, 4.4% active | Potency, µM (highest dose often 114 µM), most hits filed as inhibitors | AID 504333 | AlphaScreen BAZ2B-H3K14Ac peptide displacement | Q9UIF8; note: nearly all actives have a fitted effect of over 60% in size
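Compounds, titrated to a top concentration of 110 uM, were incubated 30 min at room temperature with preformed BAZ2B/acetyl-K14 H3 peptide complex (50 nM each). Proximity signal was measured by AlphaScreen after 20 min with beads.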
G9a block – G9a (human) methyltransferase inhibition | 350,000 tested, 8.8% active | Q96KQ7 | G9a H3K9 monomethylation, AlphaScreen, 2 h | AID 504332 | Potency, µM (top dose mostly 102 µM), hits mostly inhibitors; note: nearly all actives have a fitted effect of over 75% in size
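Enzyme 20 nM + cpd, 15 min RT; add b-H3K9 pep 500 nM / SAM 20 uM; 2 h RT; anti-H3K9me1 Ab 0.5 ug/mL + SA donor / anti-rabbit acceptor beads 20 ug/mL each, 10 min; AlphaScreen read.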
HP1b binding inh – inhibitors of HP1-beta chromodomain binding to methylated histone tails | AlphaScreen HP1-beta / biotin-H3K9me3 peptide binding | 390,000 tested, 0.56% active | Potency, µM (titrated, usually from 114 µM), most hits filed as inhibitors; note: nearly all actives have a fitted effect of over 70% in size
Target sequence (P83916 whole entry, looked up): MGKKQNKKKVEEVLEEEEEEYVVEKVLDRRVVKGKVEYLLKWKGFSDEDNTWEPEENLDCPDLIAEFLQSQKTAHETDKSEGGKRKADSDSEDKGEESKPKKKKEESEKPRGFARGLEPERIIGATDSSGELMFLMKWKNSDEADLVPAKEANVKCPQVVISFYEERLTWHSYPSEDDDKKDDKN
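HP1-beta protein (50 nM final) preincubated 30 min at room temperature with biotinylated H3(1-18)K9me3 peptide (50 nM) in PBS pH 7.4, 0.01% Tween-20, then compound added for 30 min. AlphaScreen streptavidin donor/nickel chelate acceptor beads (10 ug/mL final), 30 min dark, luminescence read.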
PI5P4K alpha inh – blocks human PI5P4K alpha kinase activity | P48426 | PI5P4Kalpha enzyme, ADP-Glo luminescence, 60 min; active compounds read low | max response, % | 330,000 tested, 1.2% active; active = max response of -50% or lower; inconclusive = between -30% and -50%; inactive = -30% or higher; note: value at the top dose of about 77 µM
Target sequence (P48426 whole entry, looked up): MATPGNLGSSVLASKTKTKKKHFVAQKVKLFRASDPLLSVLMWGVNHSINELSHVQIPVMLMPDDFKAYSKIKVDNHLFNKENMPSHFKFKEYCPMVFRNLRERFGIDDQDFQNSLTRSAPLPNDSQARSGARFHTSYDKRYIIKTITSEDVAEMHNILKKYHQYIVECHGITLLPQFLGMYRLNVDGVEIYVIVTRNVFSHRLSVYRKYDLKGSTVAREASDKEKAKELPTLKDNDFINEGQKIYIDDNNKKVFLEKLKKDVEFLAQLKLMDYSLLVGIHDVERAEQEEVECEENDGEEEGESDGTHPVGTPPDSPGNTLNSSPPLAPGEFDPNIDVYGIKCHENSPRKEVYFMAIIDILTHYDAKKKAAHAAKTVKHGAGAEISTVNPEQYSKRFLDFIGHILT
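Human PI5P4Kalpha with substrate in 0.038 M HEPES pH 7.4, 0.28 mM EGTA, 0.1% CHAPS, 5% DMSO; reaction started with 5 microM ATP (final), 60 min at room temperature. ADP formed read by ADP-Glo luminescence.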
JMJD2A Tudor inh – inhibitors of human JMJD2A Tudor domain. O75164. AlphaScreen JMJD2A-Tudor / H3K4me3 peptide binding. Potency, µM (highest dose often 114 µM), actives largely listed as inhibitors. 390,000 tested, 4.4% active. AID 504339; note: nearly all actives have a fitted effect of over 50% in size
L3MBTL1 block – inhibitors of human L3MBTL1 | Q9Y468 | AlphaScreen L3MBTL1–H3K9me1 peptide binding | Potency, µM (doses to about 57.1 µM), hits mostly inhibitors | 230,000 tested, 0.66% active | AID 485360; note: nearly all actives have a fitted effect of over 60% in size
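AlphaScreen proximity signal between nickel-chelate acceptor and streptavidin donor beads (final 10 ug/mL) reports binding of 50 nM L3MBTL1 to 75 nM biotin-H3 K9me1 peptide; complex incubated with compounds 30 min at room temperature; cefsulodin titration as control.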
Each line names hits and unclear results; the compound was inactive in the other large screens. Unless noted, calls come from the whole dose curve; as a rule, active = well fitted inhibition curve with a large enough effect; inconclusive = small, poorly fitted or top-dose-only effect; inactive = no such curve, though single readings can be large or run the other way.

COCCn1c(=O)c(-c2ccc(OC)cc2)nc2cnc(Nc3cccc(OC)c3)nc21	none (no result: BAZ2B inh, HP1b binding inh, PI5P4K alpha inh, JMJD2A Tudor inh, L3MBTL1 block)
CCOc1ccc(OCC(O)CNC2CCN(Cc3ccccc3)CC2)cc1 (stereo not drawn)	none
Cc1ccc(C(=O)C2=C(O)C(=O)N(Cc3cccnc3)C2c2ccc(Cl)cc2)o1 (stereo not drawn)	G9a block 50µM (no result: L3MBTL1 block)
Cc1cccc(Cn2c(CNS(=O)(=O)c3ccc4c(c3)CCCC4)nc3cccnc32)c1	none (no result: PI5P4K alpha inh, L3MBTL1 block)
Fc1ccc(CNc2ccccn2)cc1	none (no result: G9a block)
O=C(O)c1ccc(NCc2nc3ccccc3n2Cc2ccccc2)cc1	BAZ2B inh 50µM
COc1c(C)cccc1C(=O)NC(=S)Nc1cccc2nsnc12	G9a block 44.7µM
Cc1ccc(SCCCCN2CCNCC2)cc1	BAZ2B inh 40µM, G9a block 8.9µM, JMJD2A Tudor inh 11µM
Cc1cc(C(C)(C)C)ccc1OCCN(C)C	BAZ2B inh 28µM, G9a block 8.9µM, HP1b binding inh inconclusive, JMJD2A Tudor inh 7.9µM
CCCCc1cc(=O)oc2c(C)c(OCC(=O)N3CCCC3)ccc12	none (no result: G9a block, L3MBTL1 block)
COCCNC(=O)CN(C(=O)CCC(=O)Nc1cc(C)on1)c1cccc(C)c1C	G9a block inconclusive, JMJD2A Tudor inh 79µM
CCN(CC)C(=O)N1CCN(C(=O)N(CC)CC)CC1	none
CCN(C(=O)Nc1cn(CC(C)C)c(=O)c2ccccc12)c1cc(C)ccc1C	none (no result: PI5P4K alpha inh, L3MBTL1 block)
Cc1ccccc1NC(=O)CNc1ccccc1C(=O)NCc1ccco1	G9a block 39.8µM (no result: L3MBTL1 block)
Cc1ccc(CNC(=O)c2cc3c(=O)n(Cc4ccco4)ccc3nc2C)cc1	G9a block inconclusive (no result: PI5P4K alpha inh, L3MBTL1 block)
CCOc1ccc(NC(=O)Cc2csc(COc3cccc(C)c3)n2)cc1	none (no result: PI5P4K alpha inh, L3MBTL1 block)
Nc1ncnc2c1c(I)cn2C1OC(CO)C(O)C1O (stereo not drawn)	none (no result: BAZ2B inh, HP1b binding inh, PI5P4K alpha inh, JMJD2A Tudor inh, L3MBTL1 block)
Cc1cccc(N2CCN(C(=O)c3csc4ccccc34)CC2C)c1 (stereo not drawn)	BAZ2B inh inconclusive, G9a block 50µM, JMJD2A Tudor inh inconclusive
Fc1ccc(-n2c(-c3ccc4ccccc4n3)n[nH]c2=S)cc1Cl	G9a block inconclusive
Cn1c(=O)c(C(=O)NCC2CCCO2)c(O)c2ccccc21 (stereo not drawn)	JMJD2A Tudor inh 28µM
CCC(c1nnnn1Cc1cccs1)N1CCN(C(=O)c2ccco2)CC1 (stereo not drawn)	none
Cc1cccc(N2CCN(C(=O)C3CCN(C(=O)c4cc5sccc5n4C)CC3)CC2C)c1 (stereo not drawn)	BAZ2B inh 35µM, JMJD2A Tudor inh inconclusive (no result: PI5P4K alpha inh, L3MBTL1 block)
COc1cccc(C(=O)Nc2nnc(-c3cccs3)s2)c1	G9a block 10µM (no result: L3MBTL1 block)
CC(NC(=O)c1cc(-c2ccc(Cl)cc2)on1)c1ccccc1 (stereo not drawn)	none (no result: PI5P4K alpha inh, L3MBTL1 block)
Cn1c(N/N=C/c2cccs2)cc(=O)n(C)c1=O	G9a block 50µM (no result: L3MBTL1 block)
COc1cc(/C=C2\SC(=S)N(CCC(=O)Nc3ccc(O)cc3)C2=O)cc(OC)c1OC	JMJD2A Tudor inh 22.4µM (no result: L3MBTL1 block)
COc1ccc(-c2nc(CSCC(=O)N3CCN(c4cccc(C)c4)C(C)C3)c(C)o2)cc1OC (stereo not drawn)	BAZ2B inh 44.7µM, G9a block 44.7µM, JMJD2A Tudor inh 56.2µM
CN1CCN(c2ccccc2NC(=O)c2ccc(N3CCCCC3)c([N+](=O)[O-])c2)CC1	BAZ2B inh 40µM, G9a block inconclusive, HP1b binding inh inconclusive, JMJD2A Tudor inh 50µM, L3MBTL1 block inconclusive
Cc1cc(C)c2nc(N3CCCC(C(=O)NCc4cccc(Cl)c4)C3)sc2c1 (stereo not drawn)	none (no result: PI5P4K alpha inh, L3MBTL1 block)
CC(=O)Nc1cccc(NC(=O)CCc2ccccc2)c1	G9a block inconclusive (no result: L3MBTL1 block)
COC(=O)c1[nH]c2cc(OC)ccc2c1NC(=O)CCN1CCCC(C)(C)C1	G9a block 56µM (no result: PI5P4K alpha inh)
